Sampled rows, rich in hits. Any-hit rate of the full collection: about 8%.
SARS PLP yeast: SARS-CoV PLP inhibition in yeast; S. cerevisiae expressing SARS-CoV PLpro, growth rescue; Potency, µM (doses to about 32.9 µM), for the others: top-dose activity, positive = growth rescue, hits mostly activators; 0.19% of 330,000 active; calls by dose curve; further: potency means the concentration at half of the fitted maximal effect; 0% is about no effect; nearly all actives have a fitted effect of over 55% in size
FMDV antiviral: foot and mouth disease virus antiviral activity | 1.2% of 410,000 active | Potency, µM (titrated, usually from 57.9 µM), for inactives: at the highest dose activity change, negative = inhibition, hits mostly inhibitors | FMDV antiviral cell-based qHTS | AID 1159524; calls by dose curve; tested in HEK293T cells; further: read-out not given here; potency means the concentration at half of the fitted maximal effect; on the % scale 0 is the no-effect control and ±100 the full control effect; nearly all actives have a fitted effect of over 45% in size
Lassa entry inh: Lassa virus entry inhibition; 1.2% of 300,000 active; Potency, µM (series often up to 37.9 µM), for inactives: at the highest dose activity change, negative = inhibition, usual class: inhibitors; Lassa virus pseudotype entry inhibition, cell reporter; calls by dose curve; tested in HEK293 cells; further: potency means the concentration at half of the fitted maximal effect; on the % scale 0 is the no-effect control and ±100 the full control effect; nearly all actives have a fitted effect of over 50% in size
HCMV inh: human cytomegalovirus inhibition; 4.5% of 410,000 active; AID 1259415; HFF cells, HCMV-luciferase reporter, 72 h; hits give low values; activity change, negative = inhibition, % at 57.5 µM; in the data active means activity change below about -60%; inconclusive means no clear call, values can overlap the other calls; inactive means above about -39%; further: on the % scale 0 is the no-effect control and ±100 the full control effect
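Screen run at 2 compound doses on HFFs infected with reporter HCMV, MOI 1 PFU/cell. Luciferase activity from cell lysates at 72 h post infection gave inhibition relative to buffer-only and Salinomycin wells.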
HCV inh: blocks hepatitis C virus; Huh7.5.1 HCVcc-Cre infection, luciferase reporter, 44 h; Potency, µM (doses to about 41.8 µM), for inactives: at the top dose activity change, negative = inhibition, most hits filed as inhibitors; 3.4% of 340,000 active; AID 651820; active means well fitted inhibition curve with a large enough effect; inconclusive means small, poorly fitted or top-dose-only effect, or another doubt; inactive means no such curve, though single readings can be large or run the other way; further: potency means the concentration at half of the fitted maximal effect; on the % scale 0 is the no-effect control and ±100 the full control effect
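Infectious HCVcc-Cre (~0.5 moi) was added to cells just after compound, with cells seeded 4 h earlier at 1,000 per well. Luciferase activity after 44 h culture reported infection; substrate was incubated 15 min at room temperature before reading.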
Marburg entry inh: Marburg virus entry inhibition | Marburg virus pseudotyped entry inhibition, cell reporter | Potency, µM (titrated, usually from 37.8 µM), for inactives: at the highest dose activity change, negative = inhibition, hits mostly inhibitors | 1.8% of 300,000 active; calls by dose curve; tested in HEK293 cells; further: potency means the concentration at half of the fitted maximal effect; on the % scale 0 is the no-effect control and ±100 the full control effect
* marks the source's active call; other numbers are inactive results; ? = inconclusive; nt = no result given; [ ] = remark or other dose.

SMILES	SARS PLP yeast	FMDV antiviral	Lassa entry inh	HCMV inh	HCV inh	Marburg entry inh
CCOC(=O)/C=c1\s/c(=C\c2c(OC)ccc3ccccc23)c(=O)n1CC(=O)NCC1CCCO1 (stereo not given)	-11%	-5%	?	-95*	?	?
O=C(C1CCCCC1)N1CCOc2ccc(CN3CCN(Cc4ccccn4)CC3)cc2C1	nt	23%	nt	nt	nt	nt
O=C(COC(=O)c1cc(S(=O)(=O)N2CCOCC2)ccc1Cl)c1ccc[nH]1	nt	-20%	nt	-1	nt	nt
COc1ccccc1CCNC(=O)C1(c2cccs2)CCOCC1	nt	-3%	-26%[46.1 µM]	-5	nt	nt
COc1ccc(N=C2C(=O)N3c4c(cccc42)C(C)=CC3(C)C)cc1	-22%	?	2%	-63*	?	?
CCN(CC)S(=O)(=O)c1ccc(/C=C/C(=O)Nc2ccc(F)cc2F)cc1	18%	?	nt	-69*	?	5%
Cn1cc([N+](=O)[O-])c(C(=O)Nc2ccn(Cc3c(F)c(F)cc(F)c3F)n2)n1	4%	-19%	-20%	-92*	?	4%
COc1cccc(-c2nc(CS(=O)(=O)CC(=O)Nc3ccc(C(C)=O)cc3)c(C)o2)c1	-4%	-18%	nt	10	11µM*	nt
O=C(NCc1ccccc1)C1=C[C@@H](c2csc3ccccc23)C[C@@H](OCCCCO)O1	-4%	29%	nt	-97*	-20%[8.37 µM]	nt
Cc1onc(-c2ccccc2)c1C(=O)O/N=C(\N)c1ccc([N+](=O)[O-])o1	-3%	?	nt	-10	11µM*	nt
Cc1cccc(OCCC(=O)OCC(=O)Nc2c(C)nn(-c3ccccc3)c2C)c1	?	3%	?	nt	-1%[8.37 µM]	?
COc1cc2c(c(OC)c1OC)-c1ccc(O)c(=O)cc1[C@@H](N)CC2	-7%	0%	nt	-32	-14%	nt
Cc1cccc(C(=O)N2CCc3cc(-c4nc(NC(=O)CN5CCCC5)sc4C)ccc32)c1	-2%	-21%	?	1	13µM*	10µM*
O=C(Nc1ccc2c(c1)OCO2)c1ccc2sc([C@@H]3O[C@H](CO)[C@H](O)[C@H](O)[C@H]3O)nc2c1	nt	-1%	nt	23	nt	nt
O=C(Nc1ccc(Oc2ccccc2)cc1)C1CCN(S(=O)(=O)c2ccccc2)CC1	nt	?	-1%[46.1 µM]	-82*	nt	3%[46.1 µM]
Cc1ccc(S(=O)(=O)N2CCCC2C(=O)NCc2ccncc2)cc1 (stereo not given)	0%	4%	nt	-10	28%	nt
CN1CCN(Cc2nc3ccccc3c(=O)n2CC#N)CC1	1%	-9%	nt	19	6%	nt
O=C(O)Cc1sc(Nc2ccccc2Cl)nc1-c1ccccc1	nt	32%	?	-61*	nt	28%[46.1 µM]
Cn1ccc2c(OCC(=O)Nc3cc(C(F)(F)F)ccc3Cl)cccc2c1=O	nt	?	-11%[46.1 µM]	-29	nt	nt
COc1ccc(C(=O)NC(=S)NNC(=O)c2ccc(NC(=O)C(C)C)cc2)cc1	-7%	-3%	?	0	16µM*	?
CCN(CC(=O)Nc1ccccc1OC)C(=O)CSCC(=O)Nc1ccc(OC)cc1	nt	-16%	-17%	-5	4%	11%[46.1 µM]
COc1ccc(-c2coc3c(O)c(OC)ccc3c2=O)cc1	nt	-3%	nt	nt	nt	nt
CC1(C)CC(=O)C=C(c2ccc(Oc3ccccc3)cc2)C1=O	nt	-23%	nt	-16	nt	nt
CCn1cc(/C=C/C(=O)Nc2ccc(C)cc2Br)cn1	-3%	9%	?	-35	?	11%
COc1ccc(C2(O)CCN(C(=O)NC3CCCCC3)CC2)cc1	-2%	5%	-6%	8	11%	3.7µM*
SMILES	SARS PLP yeast	FMDV antiviral	Lassa entry inh	HCMV inh	HCV inh	Marburg entry inh
Cc1ccc(S(=O)(=O)Nc2ccccc2N2CCOCC2)cc1	2%	6%	-22%[46.1 µM]	-2	?	?
Cc1ccc(O)c(NC(=S)NC(=O)/C=C/c2ccco2)c1	-1%	17%	?	-11	-5%	?
CCc1nnc(NC(=O)CSc2nc(C)c3c(c2C#N)CCCC3)s1	-5%	-22%	?	56	11µM*	?
CC1c2ccccc2N(S(=O)(=O)c2ccccc2)C1C (stereo not given)	nt	-16%	?	-23	?	3.5µM*
CCc1ccc2nc(N(CCCN(C)C)C(=O)c3ccc(C(=O)c4ccccc4)cc3)sc2c1	0%	-22%	?	-98*	-23%	?
COc1cccc(/C=C/c2ccc3cccc(O)c3n2)c1	-6%	-24%	?	-95*	?	?
OC1(c2cccnc2)CCN(Cc2ccc3c(c2)CN(Cc2ccsc2)CCO3)CC1	nt	-11%	nt	nt	nt	nt
CCc1sc(C(C2C(=O)CC(C)(C)CC2=O)C2C(=O)CC(C)(C)CC2=O)cc1[N+](=O)[O-]	0%	7.9µM*	1%	107	26%	?
COc1ccccc1OCC(=O)Nc1cc(Cl)ccc1N1CCCCC1	2%	?	-8%	?	10µM*	?
Cc1cc(NC2CCCCC2)nc(NCc2ccccc2)n1	?	?	23µM*	-93*	?	12µM*
CC(C)CN(C(=O)COC(=O)C12CC3CC(CC(C3)C1)C2)c1c(N)n(Cc2ccccc2)c(=O)[nH]c1=O	-5%	-18%	4%	-84*	16µM*	-1%[46.1 µM]
Cc1ccccc1C(=O)Nc1nc2c(s1)CC(C(C)(C)C)CC2 (stereo not given)	nt	-11%	?	-66*	nt	7%[46.1 µM]
CCOc1ccc(C(=O)Nc2ccc3c(c2)OCO3)cc1OCC	1%	14%	3%	43	5.6µM*	-14%
O=C(C1CC1)N1CCC(c2nc(-c3ccc(S(=O)(=O)NCC4CCCO4)cc3)no2)CC1 (stereo not given)	-3%	?	?	-96*	?	?
CCOc1ccc(OCCC(=O)OCC(=O)N2CCN(S(=O)(=O)c3ccc(C)cc3C)CC2)cc1	nt	-3%	0%	8	12%	1%
Cc1cc(SCC(=O)NCc2ccc(F)cc2)nc(=O)[nH]1	nt	4%	3%[46.1 µM]	0	nt	nt
O=C(NCc1ccccc1)Nc1cccn(Cc2ccccc2Cl)c1=O	0%	?	nt	?	13µM*	nt
COc1ccc(/C=C/C(=O)c2ccc(O)cc2)cc1	-5%	36%	nt	37	10%	nt
CCCn1c(=O)c(C)cn2nc(N)nc12	nt	-13%	-5%	nt	nt	9%
C=C(C)CNC(=S)Nc1sc2c(c1C(=O)OCC)CC(C)(C)OC2	14%	-8%	-9%	-21	8%	4%
CC(C)C(C(=O)N1CCN(C(=O)OC(C)(C)C)CC1)n1cc(-c2cn([C@@H](C)C(=O)N3CCN(C(=O)OC(C)(C)C)CC3)nn2)nn1 (stereo not given in full)	-1%	nt	nt	nt	nt	nt

Screens: PubChem, National Center for Advancing Translational Sciences (NCATS)
